Test results reported in PubChem BioAssay (NCI).
About 83,000 compounds went through this panel and 20% of them were active in at least one assay; those are over-represented in the sample as a whole.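 Assay: single dose, 48 h. Readout: percent growth (0 = no net growth; negative = cell death). Active: <10.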 The source made the active and inactive calls.

How the values were obtained:
Assay in all cases: NCI-60 one-dose screen, 48 h (100 = growth as untreated, 0 = no growth, -100 = all killed)
Conditions in all cases: 10 µM unless noted
T-47D breast = tested on: T-47D breast
BT-549 breast = tested on: BT-549 breast
MDA-MB-435 melanoma = tested on: MDA-MB-435 melanoma
SW-620 colon = tested on: SW-620 colon
MCF7 breast = tested on: MCF7 breast
HCT-116 colon = tested on: HCT-116 colon
HCC-2998 colon = tested on: HCC-2998 colon
KM12 colon = tested on: KM12 colon

Measured: growth

CN(C)C1CN(C(=O)c2cc(-c3ccc4ncnc(N5CCc6cc(F)c(Cl)cc65)c4c3)cnc2N)C1
active: T-47D breast 4.73% | BT-549 breast -12.8% | MDA-MB-435 melanoma 9.39% | MCF7 breast 5.85%
inactive: SW-620 colon 19.1% | HCT-116 colon 10.6% | HCC-2998 colon 15.3% | KM12 colon 18.2%

C/C=C1/CN(CCCCC)CC[C@H]1C(=O)c1cc2ccccc2[nH]1
inactive: T-47D breast 82.6% | BT-549 breast 97.4% | MDA-MB-435 melanoma 97.8% | SW-620 colon 87% | MCF7 breast 89.3% | HCT-116 colon 66.5% | HCC-2998 colon 101% | KM12 colon 109%

Cc1cc(NCCCNc2ccnc3cc(Cl)ccc23)nc(Nc2ccc(C(=O)N3CCCCC3)cc2)n1
active: T-47D breast -32.8% | MDA-MB-435 melanoma -72.5% | SW-620 colon -0.272% | MCF7 breast 6.95% | HCT-116 colon -38.3% | HCC-2998 colon 0.124%
inactive: BT-549 breast 69.8% | KM12 colon 26.1%

O=c1oc2ccccc2cc1-c1nn(-c2ccccc2)cc1-c1nn[nH]n1
inactive: T-47D breast 100% | BT-549 breast 103% | MDA-MB-435 melanoma 99.5% | SW-620 colon 102% | MCF7 breast 94.8% | HCT-116 colon 96.5% | HCC-2998 colon 110% | KM12 colon 106%

CCCOC(=O)Nc1nc2ccc(SCC)cc2s1
active: MDA-MB-435 melanoma 3.85%
inactive: T-47D breast 84.8% | BT-549 breast 85.5% | SW-620 colon 52.5% | MCF7 breast 43.7% | HCT-116 colon 62.8% | HCC-2998 colon 79.7% | KM12 colon 58.6%

CCOC(=O)c1cnn(CC(C)O)c1NC(=O)NCc1ccccc1C(F)(F)F (stereo not drawn)
inactive: T-47D breast 105% | BT-549 breast 91.4% | MDA-MB-435 melanoma 104% | SW-620 colon 105% | MCF7 breast 95.5% | HCT-116 colon 84.8% | HCC-2998 colon 93.8% | KM12 colon 99.4%

CC(C)(C)c1ccc(S(=O)(=O)Oc2ccc(-c3sc4cc(OS(=O)(=O)c5ccc(C(C)(C)C)cc5)ccc4c3C(=O)c3ccc(OCCN4CCCCC4)cc3)cc2)cc1
inactive: T-47D breast 79.1% | BT-549 breast 97.7% | MDA-MB-435 melanoma 100% | SW-620 colon 101% | MCF7 breast 96.8% | HCT-116 colon 91.6% | HCC-2998 colon 98.1% | KM12 colon 95.5%

Cc1ccccc1N1CCN(C(=S)c2ccccc2)CC1
inactive: T-47D breast 89.1% | BT-549 breast 88.5% | MDA-MB-435 melanoma 103% | SW-620 colon 98.3% | MCF7 breast 88.2% | HCT-116 colon 91.9% | HCC-2998 colon 75.3% | KM12 colon 112%

C=CN(C(=O)N1CCN(c2cc3c(cc2F)c(=O)c(C(=O)O)cn3C2CC2)CC1)c1nc(-c2ccc(Cl)cc2)cs1
inactive: T-47D breast 76.2% | BT-549 breast 63.1% | MDA-MB-435 melanoma 74.8% | SW-620 colon 93.9% | MCF7 breast 51.3% | HCT-116 colon 24.1% | HCC-2998 colon 95.9% | KM12 colon 61.8%

NCCCNc1nc2ccccc2c2c(=O)c3cc(Cl)ccc3sc12
inactive: BT-549 breast 83%
active: T-47D breast -6.77% | MDA-MB-435 melanoma -71.1% | SW-620 colon -90.6% | MCF7 breast -75.4% | HCT-116 colon -92.5% | HCC-2998 colon -75.6% | KM12 colon -67.4%

O=C(Nc1cccnc1Nc1ccccc1)c1cn(Cc2cccc(Oc3ccccc3)c2)nn1
active: MDA-MB-435 melanoma -19.3%
inactive: T-47D breast 71.3% | BT-549 breast 66.2% | SW-620 colon 42.4% | MCF7 breast 23.5% | HCT-116 colon 33.1% | HCC-2998 colon 90.1% | KM12 colon 35%

C=CCn1cc(-c2nc3ccccc3s2)c2cc(-c3ccc4c5c(cccc35)C(=O)N(CCO)C4=O)ccc21
inactive: T-47D breast 78.1% | BT-549 breast 99.4% | MDA-MB-435 melanoma 109% | SW-620 colon 98.9% | MCF7 breast 80.2% | HCT-116 colon 96.7% | HCC-2998 colon 101% | KM12 colon 105%

CCN(CC)c1ccc(-c2cc(-c3cc(OC)c(OC)c(OC)c3)nc(N3CCC(O)CC3)c2C#N)cc1
active: T-47D breast 2.08% | BT-549 breast -1.42% | MDA-MB-435 melanoma -40.8% | SW-620 colon 9.95% | MCF7 breast -33.3% | HCT-116 colon -51% | HCC-2998 colon -10.5% | KM12 colon -26.8%

Clc1ccc(Nc2nnc(CNc3ccccc3)c3ccccc23)cc1
active: T-47D breast 2.82% | BT-549 breast 4.94% | MDA-MB-435 melanoma 4.17% | MCF7 breast 9.2% | HCT-116 colon 9.94% | KM12 colon 8.93%
inactive: SW-620 colon 30.8% | HCC-2998 colon 18.3%

O=S(=O)(Nc1cc(Sc2nc3ccccc3s2)c(O)c2ccccc12)c1ccc2ccccc2c1
inactive: T-47D breast 79.5% | BT-549 breast 105% | MDA-MB-435 melanoma 95.4% | SW-620 colon 108% | MCF7 breast 81.7% | HCT-116 colon 90.6% | HCC-2998 colon 109% | KM12 colon 92.6%

Cc1cc(N2CCN(CC(=O)Nc3ccc4c(ccn4Cc4ccccc4)c3)CC2)nc(N2CCOCC2)n1
inactive: T-47D breast 59.6% | BT-549 breast 81.5% | MDA-MB-435 melanoma 92.9% | SW-620 colon 95% | MCF7 breast 79.8% | HCT-116 colon 72.5% | HCC-2998 colon 119% | KM12 colon 91.3%

O=C(c1c[nH]c2ccccc12)c1n[nH]c(=S)n1-c1ccc([N+](=O)[O-])cc1
inactive: T-47D breast 40.4% | BT-549 breast 117% | MDA-MB-435 melanoma 104% | SW-620 colon 100% | MCF7 breast 63.3% | HCT-116 colon 90.3% | HCC-2998 colon 58.5% | KM12 colon 67.4%

O=C(Cn1nc(-c2cccc3ccccc23)ccc1=O)NCc1cccc(Cl)c1
inactive: BT-549 breast 44.3% [50 µM] | MDA-MB-435 melanoma 45.5% [50 µM] | SW-620 colon 55% [50 µM] | MCF7 breast 20.1% [50 µM] | HCT-116 colon 33.5% [50 µM] | HCC-2998 colon 54.6% [50 µM] | KM12 colon 41.7% [50 µM]
active: T-47D breast 9.17% [50 µM]

CNC(=O)Nc1ccc(-c2ccc3ncnc(Nc4cccc(Cl)c4)c3c2)cc1
inactive: BT-549 breast 50.9% | MDA-MB-435 melanoma 64% | SW-620 colon 93.9% | MCF7 breast 22.6% | HCT-116 colon 65.9% | HCC-2998 colon 74% | KM12 colon 61.3%
active: T-47D breast -4.13%

C=CCN=c1sc(-c2ccc3ccccc3c2)cn1NC(=O)c1cc2ccc1CCc1ccc(cc1)CC2
inactive: T-47D breast 20.8% | BT-549 breast 53.9% | MDA-MB-435 melanoma 67.5% | SW-620 colon 72.9% | MCF7 breast 35.9% | HCT-116 colon 27.1% | HCC-2998 colon 89.1% | KM12 colon 56.6%

COc1ccc(C(=O)Nc2ncc(Cc3ccc(Cl)cc3)s2)cc1
inactive: T-47D breast 25.9% | BT-549 breast 17.8% | SW-620 colon 25.7%
active: MDA-MB-435 melanoma 2.35% | MCF7 breast 8.72% | HCT-116 colon 3.61% | HCC-2998 colon 6.76% | KM12 colon 5.8%

COc1ccc(C/C(C)=C(\c2ccc(O)cc2)c2ccc(OCCN3CCCCC3)cc2)cc1
inactive: T-47D breast 53.8% | BT-549 breast 88.3% | MDA-MB-435 melanoma 82.1% | SW-620 colon 91.6% | MCF7 breast 35.2% | HCT-116 colon 46.5% | HCC-2998 colon 80.8% | KM12 colon 91.1%

COc1cc(O)c2c(=O)c3c(CC=C(C)C)cc(OC)c(O)c3oc2c1
inactive: T-47D breast 45.9% | BT-549 breast 33.2% | SW-620 colon 26.3% | MCF7 breast 23% | HCT-116 colon 11.8% | HCC-2998 colon 53.4% | KM12 colon 23.2%
active: MDA-MB-435 melanoma -3.84%

CCn1cc(C(=O)O)c(=O)c2cc(F)c(N3CCN(CC(=O)Nc4ccccc4)C(C)C3)c(F)c21 (stereo not drawn)
inactive: T-47D breast 95.4% | BT-549 breast 106% | MDA-MB-435 melanoma 97.1% | SW-620 colon 105% | MCF7 breast 92.7% | HCT-116 colon 99.9% | HCC-2998 colon 99.9% | KM12 colon 99.9%

CCCCO[C@@H]1C=C2[C@H]3CC(C)(C)C(=O)C[C@]3(C(=O)O[C@@H]3O[C@H](CO[C@@H]4O[C@H](CO)[C@@H](OC5OC(C)C(O)C(O)C5O)[C@H](O)[C@H]4O)[C@@H](O)[C@H](O)[C@H]3O)CC[C@@]2(C)[C@]2(C)CC[C@H]3C(C)(C)C(=O)CC[C@]3(C)[C@@H]12 (stereo partly drawn)
inactive: T-47D breast 67.4% | BT-549 breast 57.6% | MDA-MB-435 melanoma 51.9% | SW-620 colon 67.5% | MCF7 breast 55.5% | HCT-116 colon 64.9% | HCC-2998 colon 82.7% | KM12 colon 75.2%

COc1ccc(/C=C/C(c2cc(OC)c(OC)c(OC)c2)n2cncn2)cc1O (stereo not drawn)
inactive: T-47D breast 34.4% | BT-549 breast 36.6% | SW-620 colon 27.6% | MCF7 breast 21.2% | HCT-116 colon 10.5% | HCC-2998 colon 67.7% | KM12 colon 26.7%
active: MDA-MB-435 melanoma -33%

CC(O)Cc1c[nH]c(=O)[nH]c1=O (stereo not drawn)
active: T-47D breast -19.1%
inactive: BT-549 breast 105% | MDA-MB-435 melanoma 103% | SW-620 colon 94.9% | MCF7 breast 88.9% | HCT-116 colon 97.2% | HCC-2998 colon 119% | KM12 colon 95.6%

Cc1cc(O)cc(-c2nn(C)cc2-c2cc(N3CCOCC3)nc(-c3cccnc3)n2)c1
inactive: T-47D breast 28.8% | BT-549 breast 36.3% | SW-620 colon 38.4% | MCF7 breast 14.9% | HCT-116 colon 17.3% | HCC-2998 colon 63% | KM12 colon 28.9%
active: MDA-MB-435 melanoma 3.68%

N=C(N)c1ccc(OCCSCCOc2ccc(C(=N)N)cc2)cc1
inactive: T-47D breast 50.5% | BT-549 breast 11.1% | MDA-MB-435 melanoma 79.9% | SW-620 colon 87.6% | MCF7 breast 58.1% | HCT-116 colon 68.4% | HCC-2998 colon 79.7% | KM12 colon 62.2%

CCN(CC)CCn1c2ccc(OC)cc2c2sc3cc(O)ccc3c(=O)c21
inactive: T-47D breast 62.5% | BT-549 breast 62.7% | MDA-MB-435 melanoma 48.8% | SW-620 colon 13.3% | HCT-116 colon 14.2% | HCC-2998 colon 28.2% | KM12 colon 24.6%
active: MCF7 breast 9.43%

COc1cc([C@@H](CCO)C[C@H](C)c2ccc3ccccc3c2)cc(OC)c1OC
active: MDA-MB-435 melanoma 2.44%
inactive: T-47D breast 45.3% | BT-549 breast 26% | SW-620 colon 18.9% | MCF7 breast 18.8% | HCT-116 colon 18.7% | HCC-2998 colon 56.1% | KM12 colon 26.3%
